Measured values reported in the supplement of paper PMC9433436.
± gives the standard deviation of the averaged measurements. Whole data set: some 4,100 sequences, median “relative kcat/Km (krel) vs genomic leader AAAGAU” near 1.7, cut for the highest 2% near 6.5. The sample holds the highest values, similar sequences and a random draw of the others, so the mix is not that of the screen.

Biological target: T1, E. coli RNase P holoenzyme (M1 P RNA + rnpA protein) (UniProt P0A7Y8)
T1 sequence: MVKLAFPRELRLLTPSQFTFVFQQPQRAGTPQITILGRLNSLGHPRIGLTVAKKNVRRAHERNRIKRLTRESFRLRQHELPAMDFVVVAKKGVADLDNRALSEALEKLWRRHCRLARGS
Experiment: relative kcat/Km (krel) vs genomic leader AAAGAU (relative (reference leader = 1)); higher = faster RNase P cleavage
Protocol: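 HTS-Kin: a pool of ptRNA-Met (21C construct) with all 4096 combinations of 5' leader nucleotides N(-6) to N(-1) was processed in vitro by E. coli RNase P (P RNA + rnpA/C5 protein) under multiple-turnover conditions at 37 C, pH 8, 17.5 mM MgCl2. Residual substrate was Illumina-sequenced at several fractions reacted, and relative kcat/Km (krel) was computed by internal competition kinetics, calibrated to the genomic leader (AAAGAU = 1). The listed hexamer is the varied N(-6)..N(-1) leader (DNA letters), and it sits between a fixed 5' stem-loop flank (GCAUGCACGAAAGUGCGUGCUAUGAA) and the mature tRNA-Met starting GGCUACGUAGCUCAGUUGG. Two technical replicates are averaged.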

[1] = fraction of substrate reacted: ~9-10% (9.79% repeat 1, 9.1% repeat 2)
[2] = fraction of substrate reacted: ~13-16% (15.68% repeat 1, 13.17% repeat 2)
[3] = fraction of substrate reacted: ~26-29% (28.66% repeat 1, 26.4% repeat 2)

Row | Sequence | relative kcat/Km [1] | relative kcat/Km [2] | relative kcat/Km [3]
1 | TGCTCC | 2.19 ± 0.87 | 2.31 ± 0.43 | 2.87 ± 0.78
2 | CACATC | 2.93 ± 1 | 3.64 ± 0.86 | 5.53 ± 2.1
3 | GCTGTC | 1.58 ± 0.93 | 0.624 ± 0.091 | 0.9566 ± 0.0067
4 | TGCAAC | 1.87 ± 0.58 | 1.45 ± 0.22 | 2.22 ± 0.84
5 | AGTTAT | 2.78 ± 0.19 | 4.36 ± 0.82 | 7 ± 3.2
6 | CCCGCC | 2.78 ± 0.39 | 4.24 ± 2 | 4.94 ± 1.9
7 | GCTTAT | 2.2 ± 0.24 | 3.15 ± 0.31 | 4.62 ± 1.7
8 | AGATGT | 0.906 ± 0.45 |  | 1.84 ± 1.7
9 | GTTTAA | 3.62 ± 0.62 | 4.49 ± 0.5 | 6.31 ± 3
10 | GACACC | 3.17 ± 1.9 | 3.35 ± 0.2 | 5.28 ± 1.8
11 | CGTCAG | 0.776 ± 0.25 | 1.34 ± 0.28 | 3.11 ± 0.5
12 | TGCTCT | 0.944 ± 0.33 | 1.02 ± 0.37 | 1.5 ± 0.59
13 | TCCACT | 2.76 ± 1.1 | 3.06 ± 0.4 | 4.72 ± 1.1
14 | GCTGCC | 1.37 ± 0.5 | 0.461 ± 0.12 | 0.965 ± 0.29
15 | AAGTAA | 2.99 ± 1.7 | 3.36 ± 0.17 | 4.47 ± 1.6
16 | GAGCAG |  | 0.164 ± 0.047 | 1.27 ± 0.062
17 | AGCGAC | 3.26 ± 1.9 | 3 ± 1.1 | 4.06 ± 1.3
18 | TTATAG | 2.25 ± 1.6 | 2.63 ± 0.53 | 4.22 ± 1.9
19 | TAATCG |  | 0.624 ± 0.13 | 1.73 ± 0.43
20 | AACTCT | 2.76 ± 1.1 | 3.3 ± 0.76 | 4.39 ± 1.2
21 | CACTCC | 3.12 ± 2.1 | 3.9 ± 0.2 | 5.21 ± 1.3
22 | CTCAAG | 2.69 ± 2 | 2.93 ± 1.3 | 4.67 ± 1.1
23 | CTCCCC | 2.43 ± 0.053 | 3.34 ± 1 | 4.73 ± 2.2
24 | TTCTTC | 4.65 ± 1.6 | 5.94 ± 0.85 | 7.95 ± 3.2

Row | Sequence | relative kcat/Km [1] | relative kcat/Km [2] | relative kcat/Km [3]
25 | TACTCT | 3.83 ± 0.27 | 4.7 ± 0.86 | 7.13 ± 3.3
26 | CCCCAA | 3.03 ± 1.2 | 3.57 ± 0.21 | 4.97 ± 1.6
27 | TGAGGA | 0.562 ± 0.032 |  | 1.42 ± 0.78
28 | GTCGAA | 4.23 ± 1.8 | 5.6 ± 0.65 | 8.71 ± 2.8
29 | CTCGAC | 5.18 ± 1.3 | 6.72 ± 2.8 | 9.16 ± 4.6
30 | ACATAC | 3.09 ± 1.3 | 3.78 ± 0.48 | 6.1 ± 2.7
31 | TCCGAA | 5.05 ± 1.9 | 6.23 ± 1.9 | 9.05 ± 3.9
32 | TTCAAC | 4.99 ± 1.6 | 6.12 ± 0.93 | 8.94 ± 3.2
33 | GCTAGA | 1.329 ± 0.007 | 1.71 ± 0.21 | 2.45 ± 0.62
34 | TTCATA | 4.76 ± 2.5 | 6.15 ± 0.55 | 8.54 ± 3.2
35 | GTATCT | 2.3 ± 0.54 | 3.23 ± 0.87 | 4.66 ± 1.9
36 | GTCGTA | 2.55 ± 1.1 | 2.7 ± 0.23 | 3.88 ± 0.79
37 | TATTCT | 3.27 ± 1.2 | 4.15 ± 0.4 | 5.78 ± 2.3
38 | CACAAT | 3.85 ± 1.2 | 4.61 ± 0.51 | 6.78 ± 2.9
39 | TCTCAT | 3.52 ± 0.79 | 4.87 ± 1.2 | 6.39 ± 2.9
40 | TACTGT | 0.799 ± 0.45 | 1.56 ± 1.4 | 1.19 ± 0.64
41 | TGCGGT |  |  | 2.25 ± 1.2
42 | CATTTG |  |  | 1.49 ± 0.39
43 | GGCTTC | 0.513 ± 0.13 | 1.31 ± 0.14 | 1.7 ± 0.44
44 | CTCATT | 3.69 ± 1.4 | 5.23 ± 0.62 | 7.36 ± 3
45 | AGAGAG |  |  | 1.16 ± 0.33
46 | CTTCCC | 1.37 ± 0.18 | 1.5 ± 1.2 | 1.93 ± 0.53
47 | ATCACA | 2.67 ± 1 | 3.8 ± 0.55 | 5.18 ± 1.5
48 | TCATAC | 4.3 ± 0.51 | 5.72 ± 0.91 | 7.38 ± 3

Row | Sequence | relative kcat/Km [1] | relative kcat/Km [2] | relative kcat/Km [3]
49 | GATACC |  | 1.49 ± 0.64 | 1.67 ± 0.033
50 | CTCATA | 3.84 ± 2.5 | 4.93 ± 0.27 | 6.23 ± 2.5
51 | ATCAAT | 3.19 ± 0.91 | 4.2 ± 0.86 | 6.65 ± 3.1
52 | GCCTAG | 2.58 ± 1.6 | 1.57 ± 0.49 | 3.67 ± 1.2
53 | AGTTCT | 2.55 ± 0.89 | 3.08 ± 1.2 | 4.6 ± 1.6
54 | CAGGGC |  | 0.734 ± 0.28 | 0.809 ± 0.4
55 | GACTGT | 0.875 ± 0.79 | 1.18 ± 0.32 | 1.09 ± 0.23
56 | TAACCG |  |  | 0.9 ± 0.51
57 | GATTGA | 2.31 ± 0.22 | 3.98 ± 1.1 | 4.96 ± 2.3
58 | CACCGC | 2.34 ± 0.56 | 3.87 ± 1.6 | 5.89 ± 2.7
59 | TTCAGA | 5.95 ± 2.5 | 6.69 ± 1.9 | 10.5 ± 4.5
60 | TACGCG | 1.87 ± 1.1 | 1.66 ± 0.44 | 3.13 ± 0.89
61 | GGTAAG | 1.39 ± 1.3 | 0.931 ± 0.053 | 2.32 ± 1.1
62 | CATTAC | 4.77 ± 1.5 | 5.16 ± 0.98 | 7.24 ± 2.8
63 | TACAGT |  |  | 2.94 ± 2.7
64 | TTCCCC | 3.49 ± 1.7 | 4.17 ± 0.71 | 5.59 ± 1.9
65 | CTCCAT | 4.25 ± 0.86 | 5.67 ± 1.3 | 8.48 ± 4
66 | CGACAT | 3.05 ± 0.3 | 3.54 ± 1.1 | 4.82 ± 1.8
67 | TATGTG |  |  | 0.506 ± 0.12
68 | GTCATT | 4.45 ± 1.6 | 5.21 ± 2 | 8.08 ± 4
69 | GTAGCC | 1.99 ± 0.12 | 1.48 ± 0.66 | 2.13 ± 0.51
70 | TTCATG | 2 ± 2 | 2.08 ± 0.48 | 4.3 ± 1.5
71 | TACATA | 3.93 ± 2 | 4.55 ± 0.65 | 6.5 ± 2.8
72 | AATGAA | 2.18 ± 1.1 | 2.14 ± 0.073 | 2.72 ± 0.88

Row | Sequence | relative kcat/Km [1] | relative kcat/Km [2] | relative kcat/Km [3]
73 | GAATTA | 1.25 ± 0.15 | 1.82 ± 0.37 | 2.25 ± 0.75
74 | CCTTCC | 1.62 ± 0.022 | 1.51 ± 1.3 | 2.47 ± 0.27
75 | TATCTA | 2.06 ± 0.75 | 2.24 ± 0.15 | 2.97 ± 1.5
76 | GCTTTC | 2.29 ± 2.1 | 1.88 ± 0.58 | 2.09 ± 0.45
77 | GGCGTC | 2.13 ± 1.2 | 1.48 ± 0.093 | 1.36 ± 0.024
78 | GACAGC | 3.44 ± 1 | 4.06 ± 0.54 | 5.59 ± 1.6
79 | GACTCG | 1.8 ± 1.4 | 1.87 ± 0.13 | 3.21 ± 0.58
80 | CCTACA | 2.23 ± 1.1 | 1.82 ± 0.36 | 1.9 ± 0.68
81 | ATTTAA | 3.55 ± 1.8 | 4.39 ± 0.62 | 5.24 ± 1.9
82 | ATCAGC | 2.87 ± 0.62 | 3.75 ± 1 | 5.41 ± 1.6
83 | GCCCAT | 3.07 ± 2.2 | 3.36 ± 0.14 | 5.4 ± 1.5
84 | ACATCT | 2.62 ± 1.1 | 3.25 ± 0.78 | 4.12 ± 1.9
85 | ATCATC | 3.27 ± 0.66 | 4.72 ± 0.78 | 6.25 ± 2.5
86 | TATTGC | 3.74 ± 1.7 | 4.4 ± 0.4 | 6.68 ± 3.2
87 | TATCAT | 4.22 ± 1.9 | 5.02 ± 0.57 | 7.37 ± 3.5
88 | TAGTAA | 3.7 ± 0.66 | 4.78 ± 0.65 | 6.72 ± 3
89 | TCCCAC | 4.44 ± 1.1 | 5.53 ± 1.1 | 7.79 ± 3
90 | GTGACT |  | 0.972 ± 0.2 | 1.08 ± 0.28
91 | CTTCTT | 2.75 ± 1.4 | 3.05 ± 0.55 | 3.45 ± 0.96
92 | GGATTA | 1.24 ± 0.14 | 0.993 ± 0.47 | 1.52 ± 0.41
93 | CCTTAC | 3.84 ± 2.1 | 4.83 ± 0.16 | 5.67 ± 1.9
94 | CGTCGC | 2.49 ± 0.74 | 3.77 ± 0.95 | 4.81 ± 1.1
95 | TTCCGG | 1.74 ± 1.5 | 0.738 ± 0.38 | 1.68 ± 0.19
96 | TACTTA | 3.1 ± 0.66 | 4.1 ± 0.88 | 5.63 ± 2.6
